High-throughput results as filed in PubChem.
Pf growth 48h: Primary qHTS for delayed death inhibitors of the malarial parasite plastid, 48 hour incubation; P. falciparum luciferase growth in erythrocytes, 48 h; Potency, µM (doses to about 28.7 µM), without a hit: top-dose activity change, negative = inhibition, actives largely listed as inhibitors; 310,000 compounds, 5.9% hits; AID 504832, 2011; active means well fitted inhibition curve with a large enough effect; inconclusive means small, poorly fitted or top-dose-only effect, or another doubt; inactive means no such curve, though single readings can be large or run the other way; further: potency means the concentration at half of the fitted maximal effect; on the % scale 0 is the no-effect control and ±100 the full control effect
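Here the parasites carry a stable luciferase gene and grow inside erythrocytes in Albumax-based RPMI medium with compound for one erythrocytic cycle. Activity is scored as loss of luminescent signal.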
Shiga toxin inh: A qHTS for Small Molecule Inhibitors of Shiga Toxin. Vero cells, Shiga toxin protein synthesis inhibition reporter. inhibition, % at 38.7 µM. 290,000 compounds, 9.2% hits; in the data active means inhibition mostly above about 28%, no sharp cut-off; inactive means mostly below about 43%; further: 0% is about no effect
NS1 inh: qHTS Assay for Inhibitors of Influenza NS1 Protein Function; Potency, µM (series often up to 46.1 µM), for inactives: top-dose activity, positive = more growth; 270,000 compounds, 0.4% hits; AID 2326, 2010; further: potency means the concentration at half of the fitted maximal effect; actives are rising curves; nearly all actives have a fitted effect of over 50% in size
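Growth recovery, yeast-based: influenza A NS1 expressed in S. cerevisiae causes slow growth, and suppressors are detected by OD600. The parent strain without NS1 is used as positive control.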
Pf growth 96h: Primary qHTS for delayed death inhibitors of the malarial parasite plastid, 96 hour incubation; P. falciparum luciferase reporter growth, 96 h; Potency, µM (titrated, usually from 28.7 µM), for the others: top-dose activity change, negative = inhibition, most hits filed as inhibitors; 320,000 compounds, 6.9% hits; AID 504834, 2011; active means well fitted inhibition curve with a large enough effect; inconclusive means small, poorly fitted or top-dose-only effect, or another doubt; inactive means no such curve, though single readings can be large or run the other way; further: potency means the concentration at half of the fitted maximal effect; on the % scale 0 is the no-effect control and ±100 the full control effect
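Erythrocytes infected with luciferase-expressing P. falciparum were dispensed at 2% hematocrit and 0.05% parasitemia (final), then incubated with compounds 96 hours at 37 C in 5% CO2. Luminescence after detection reagent addition reported growth.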
SARS PLpro yeast: qHTS of Yeast-based Assay for SARS-CoV PLP; Potency, µM (doses to about 32.9 µM), for inactives: at the top dose activity, positive = growth rescue, hits mostly activators; AID 485353, 2010; S. cerevisiae expressing SARS-CoV PLpro, growth rescue; 330,000 compounds, 0.19% hits; further: potency means the concentration at half of the fitted maximal effect; 0% is about no effect; nearly all actives have a fitted effect of over 55% in size
Cycloheximide cs: Cycloheximide Counterscreen for Small Molecule Inhibitors of Shiga Toxin. AID 2314, 2010. cell reporter, cycloheximide protein synthesis inhibition counterscreen. 300,000 compounds, 12% hits. max response, %; in the data active means max response mostly above about 13%, no sharp cut-off; inactive means mostly below about 14%; further: read at 38.3 µM for the half of the compounds with a filed dose; 0% is about no effect
Numbers without * were called inactive; i = inactive; ? = inconclusive; / = no result given. Hits are enriched below; roughly 21% of the tested compounds scored in any of these assays. Unless noted, the call rests on the fitted dose curve.

SMILES	Pf growth 48h	Shiga toxin inh	NS1 inh	Pf growth 96h	SARS PLpro yeast	Cycloheximide cs
COc1ccc(OCCN(C)Cc2ccccc2)cc1	28%	21	?	-46%	1%	8
C#CCOc1coc(COC(=O)c2ccccc2)cc1=O	8%	23	4%	-28%	24%	23*
COc1cccc(N2CCN(C(=O)CCSCc3ccccc3F)CC2)c1	-4%	21	/	-19%	-2%	-6
Cc1ccc(-n2c(C)cc(C(=O)COC(=O)C3=NNC(=O)CC3)c2C)cc1	?	13	18%	/	-5%	8
O=C(Cc1cccs1)N/N=C/C(Br)=C/c1ccccc1	126%	77*	-3%	15%	-3%	51*
Cc1ccc(NC(=O)c2cn(-c3cccc(C)n3)cn2)cc1	111%	90*	-25%	i	-4%	39*
Cc1cc2c(nc1C)CCCN2C[C@@H](C)O/N=C1/[C@H]2CCn3c(=O)n(-c4ccccc4)c(=O)n3[C@H]2[C@H](O)[C@@H]2O[C@H]12	?	-8	4%	13µM*	5%	-3
Cc1ccccc1NC(=O)Cc1nc(COC(=O)CC(C)c2ccccc2)cs1 (stereo not drawn)	?	/	/	?	2%	/
CCOC(=O)CN(C(=O)CSc1nnc2c(n1)[nH]c1ccc(F)cc12)c1ccccc1	13µM*	22	0%	3%	7%	-4
C/C=C1\COC(C(=O)NCCN2CCOCC2)(C(F)(F)F)C=C1C=C(C)C (stereo not drawn)	/	11	/	/	/	12
CCOC(=O)C(C)On1c(-c2ccc(Cl)cc2)nc2ccc([N+](=O)[O-])cc21 (stereo not drawn)	-8%	129	-10%	/	-35%	33
O=c1[nH]c(SCc2c(Cl)cccc2Cl)nc2ccccc12	-6%	-11	5%	7%	1%	-3
Cc1ccc2c(O)c(C)c(=O)[nH]c2n1	21%	-8	3%	32%	-1%	-3
CCCOc1ccc(-c2cnc(N)s2)cc1	179%	64*	-8%	265%	-14%	50*
CCCCNC(=O)NCc1cnn(C)c1C	-70%	-10	?	-102%	-47%	-5
COc1ccc(-c2nc(Cn3c(SCc4ccccc4F)nc4ccncc43)c(C)o2)cc1	/	-14	9%	4.7µM*	?	-2
COc1cc(/C=N/n2cnn(Cc3ccccc3Cl)c2=S)cc(OC)c1OC	?	-4	/	-8%	-3%	5
c1ccc(CCCc2nc(-c3ccccn3)no2)cc1	141%	62*	-7%	?	?	46*
CCOc1cc(NC(=O)CCl)c(OCC)cc1NC(=O)CCl	59%	12	?	?	-3%	8
Cc1ccc(NC(=O)CSc2nnc(NC(=O)CN3CCOCC3)s2)cc1	-5%	-6	15%	-17%	6%	-4
CCOc1cc(/C=C2\SC(=N)N(c3nccs3)C2=O)ccc1OCCN1CCOCC1	?	-5	-15%	4.1µM*	-7%	-3
C=C(C)CN(CC)c1nc(N)c2c(N)nc3c(c2c1C#N)CC(=O)N3C12CC3CC(CC(C3)C1)C2	/	-6	13%	0.93µM*	-3%	-3
Cc1cc(C)c(OCC(=O)Nc2nc(-c3ccccn3)cs2)c(C)c1	8.3µM*	51	/	?	-14%	4
CCOc1ccccc1CNC(=O)CCNS(=O)(=O)c1ccc2[nH]c(=O)oc2c1	?	6	-3%	?	3%	-5
Cn1cccc1C(C(=O)NC1CCCCC1)N(C(=O)Cc1cccs1)c1ccc2c(c1)OCCO2 (stereo not drawn)	/	/	-22%	/	/	/
Cc1cc(N/N=C/c2ccc(O)cc2O)nc(N2CCOCC2)n1	?	19	1%	?	0%	10
COc1ccc(S(=O)(=O)N2CCCC(C(=O)N3CCOCC3)C2)cc1C (stereo not drawn)	-8%	-14	4%	/	-1%	-3
Cn1c(-c2ccccc2)cnc1SCc1nc2ccccc2c(=O)[nH]1	198%	114*	-17%	2.3µM*	-15%	27*
